Measured values published in PubChem BioAssay (NCI).
Compounds without any hit were thinned out: in the full panel of roughly 83,000, 20% have a hit.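 Note: values are percent growth. 100 is the growth of untreated cells, values between 100 and 0 indicate rising inhibition; between -100 and 0 indicates cell death.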 Unmarked numbers belong to inactive results. Active and inactive are the calls of the source. The calls were made as follows: active = growth percent below 10; inactive = the rest.

Test system: HL-60(TB) leukemia
Assay: NCI-60 one-dose screen, 48 h (100 = growth as untreated, 0 = no growth, -100 = all killed)
Conditions: 10 µM unless noted

| SMILES | growth |
| --- | --- |
| COc1cc(/C=C/c2cc(/C=C/c3ccc(O)c(OC)c3)n(-c3c(C)cccc3C)c(=O)n2)ccc1O | 6.05% (active) |
| COc1cc(C(=O)c2cnc(-c3cccc4[nH]ccc34)[nH]2)cc(OC)c1OC | -28.6% (active) |
| CC(C)(O)CCl | 120% |
| Cc1nc2sc(C(=O)Nc3cccc4c3OCCO4)c(N)c2cc1C(C)O (stereo not given) | 8.35% (active) |
| Fc1ccc(-c2nnc(/C=C/c3cn(-c4ccccc4)nc3-c3ccccc3)o2)cc1 | 94.2% |
| N#Cc1c(-c2ccc(Cl)cc2)nc(NN=Cc2cccc(Cl)c2)nc1N1CCOCC1 | 71.5% |
| O=C(Nc1ccc(Nc2ccncc2)cc1)c1ccc(C(=O)Nc2ccc(Nc3ccncc3)cc2)cc1 | 23% |
| CC(/C=C/C=C(\C)[C@H](O)[C@H](C)C(=O)O[C@H]1C[C@H](C)C=C2C=C[C@@]3(C)O[C@@H](O)CC(=O)[C@]3(C)[C@H]21)=C\C=C\C(=O)O | 34% |
| CC1CCC2(OC1)OC1CC3C4CC=C5CC(O)CCC5(C)C4CCC3(C)C1C2C (stereo not given) | 91.9% |
| COC1=CC(c2ccc[nH]2)=N/C1=C\c1[nH]c(C)c(C(=O)CCCCC(=O)NC(C)(C)C)c1C | 3.43% (active) |
| CC(=O)[C@H]1CC[C@H]2[C@@H]3CC[C@H]4CC=CC[C@]4(C)[C@H]3CC[C@]12C | 69% |
| O=C1c2ccccc2NC(c2cn(-c3ccccc3)nc2-c2cccnc2)N1Cc1ccccc1 (stereo not given) | 9.6% (active) |
| c1ccc(N(c2ccccc2)c2ccccc2)cc1 | 94.2% |
| C[N+](C)(CCCCCC[N+](C)(C)C1c2ccccc2-c2ccccc21)C1c2ccccc2-c2ccccc21 | 85.7% |
| O=C(Cc1ccc([N+](=O)[O-])cc1)Oc1ccccc1 | 105% |
| Cc1nn(-c2ccccc2)c(Cl)c1/C=C/C(=O)c1ccc(F)cc1 | 47.1% |
| O=C(Nc1nc(-c2ccccc2Cl)cs1)c1cc(-c2ccc(Cl)cc2)nc2ccc(Cl)cc12 | -21.9% (active) |
| Cc1c(Cl)cccc1NS(=O)(=O)c1ccccc1 | 113% |
| CN(C)CC(C)(C)C(=O)/C=C/c1ccccc1 | -15.3% [25 µM] (active) |
| CCOC(=O)c1ccccc1NC(c1ccccc1)c1ccc2cccnc2c1O (stereo not given) | 3.54% (active) |
| C/C(=C(/c1ccc(Cl)cc1)c1ccc(OCCCN(C)C)cc1)c1ccc(Cl)cc1 | 72.9% |
| Cc1ccc(-c2nc(N3CCN(CC(=O)Nc4ccc(Cl)c(C(F)(F)F)c4)CC3)c3ccccc3n2)cc1 | 97.6% |
| O=c1c2c3c(sc2n2c(-c4cc(-c5ccccc5)nn4-c4ccccc4)nnc2n1Cc1ccccc1)CCCC3 | 50.7% |
| CC(=O)c1ccc(-n2c(-c3cc(-c4ccsc4)n[nH]3)n[nH]c2=S)cc1 | 112% |
| C[C@]12CCc3c(ccc4cc(O)ccc34)[C@@H]1C[C@H](O)[C@@H]2O | 132% |
